The values that follow come from PubChem BioAssay (Tox21).

SMILES strings stand for the structures. Inconclusive results are not listed. Unmarked numbers belong to inactive results. The call rests on the fitted dose curve; in most records, active means well fitted inhibition curve with a large enough effect in the signal ratio in the repeat runs, with a control signal flat; inconclusive means weak or mixed curves, or effect the other way; inactive means flat fitted curve, though single readings scatter; the % refers to the signal ratio.
On the % scale 0 is the no-effect control and ±100 the full control effect.

This test deals with D(2) dopamine receptor (Homo sapiens) (UniProt P14416). Description: Dopamine D2 receptor (DRD2) small molecule antagonists, cell-based qHTS assay (AID 1963595). The following applies: HEK293-DRD2 cAMP HTRF antagonist mode; series mostly up to 92.4 µM; activity change, negative = inhibition: at the top concentration. In outline: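 In this cell-based antagonist screen, compounds act for 10 min at room temperature before a 30 min challenge with 12 nM quinpirole and 200 nM NKH477. cAMP is quantified by HTRF competition in DRD2-HEK293 cells containing 0.1 mM Ro20-1724.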
Sequence of D(2) dopamine receptor (Homo sapiens) (P14416 whole entry, looked up): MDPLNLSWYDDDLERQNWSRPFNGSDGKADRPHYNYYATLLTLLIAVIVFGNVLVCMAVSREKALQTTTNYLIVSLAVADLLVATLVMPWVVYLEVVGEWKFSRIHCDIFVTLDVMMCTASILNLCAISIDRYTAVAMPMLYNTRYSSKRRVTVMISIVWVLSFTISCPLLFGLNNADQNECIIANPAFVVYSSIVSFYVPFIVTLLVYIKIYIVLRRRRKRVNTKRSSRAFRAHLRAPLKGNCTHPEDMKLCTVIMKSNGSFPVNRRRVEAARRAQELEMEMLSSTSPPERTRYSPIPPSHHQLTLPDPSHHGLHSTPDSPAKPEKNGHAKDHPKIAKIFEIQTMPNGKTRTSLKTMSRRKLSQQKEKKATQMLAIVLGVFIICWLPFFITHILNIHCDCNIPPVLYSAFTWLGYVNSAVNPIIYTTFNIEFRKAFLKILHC
As for `CN=C(NC#N)Nc1ccc(C2=NNC(=O)CC2C)cc1` (centres undefined), the “activity change, negative = inhibition” value was -2.96% [at 42.5 µM].
With `CCN(CC)CCOC(=O)C(Cc1cccc2ccccc12)CC1CCCO1` (centres undefined), the “activity change, negative = inhibition” value was -0.696% [at 42.5 µM].
As for `O=c1[nH]cnc2ccccc12`, the “activity change, negative = inhibition” value was 3.92%.
Turning to `CCC(=O)CC(C)CC` (centres undefined), the activity change, negative = inhibition was 8.77% [at 0.348 µM].
As to `CCCCOCCOC(=O)COc1ccc(Cl)cc1Cl`, the “activity change, negative = inhibition” value is 0.975%.
For the compound `CC(=O)CC(=O)OC(C)(C)C`, the “activity change, negative = inhibition” value was 1.86%.
Regarding `CC(COC(C)(C)C)OCCCO` (centres undefined), the “activity change, negative = inhibition” value was -0.344%.
For `CCCC1CCCC(=O)O1` (centres undefined), the “activity change, negative = inhibition” value is -0.264%.
As for `CCCCCCCCCOC(=O)c1ccccc1C(=O)OCCCCCCCCC`, the “activity change, negative = inhibition” value is 0.369%.
Take `N#CC1(N)CCCCC1`: the “activity change, negative = inhibition” value is -3.15%.
Consider `Cc1ccc(-n2nc(C(C)(C)C)cc2NC(=O)Nc2ccc(OCCN3CCOCC3)c3ccccc23)cc1`, for which the “activity change, negative = inhibition” value was -16.3% [at 42.5 µM].
Turning to `CCN(CCCCOC(=O)c1ccc(OC)c(OC)c1)C(C)Cc1ccc(OC)cc1` (centres undefined), the “activity change, negative = inhibition” value was -1.6% [at 42.5 µM].
The figure for `C=COCC(C)C` is 1.34%.
On to `C/C=C/C(=O)OCC(C)C`, for which the “activity change, negative = inhibition” value was -0.321%.
In the case of `N#CSc1ccc(N)c([N+](=O)[O-])c1`, the “activity change, negative = inhibition” value was 9.92%.
As for `C=C(C)C(=O)OCCCCCCCCCCOC(=O)C(=C)C`, the “activity change, negative = inhibition” value is 15.9%.
Regarding `C/C=C/C(=O)Oc1c(CCCCCC(C)C)cc([N+](=O)[O-])cc1[N+](=O)[O-]`, the “activity change, negative = inhibition” value is 2.93%.
As for `O=C(CCCCCCCCc1cccnc1)N1CCC(C=C(c2ccccc2)c2ccccc2)CC1`, the “activity change, negative = inhibition” value is -6.75%.
Take `O=C1CCCN1CCO`: the “activity change, negative = inhibition” value was 3.19%.
For `N=C(N)c1ccc(OCCCOc2ccc(C(=N)N)cc2)cc1`, the “activity change, negative = inhibition” value is 5.33% [at 42.5 µM].
Regarding `COCCCCCCCCOCCC[Si](C)(O[Si](C)(C)C)O[Si](C)(C)C`, the “activity change, negative = inhibition” value was 1.33%.
For `CCOC(=N)CC(=O)OCC`, the “activity change, negative = inhibition” value is 14.1%.
The result for `Oc1ccc2c(c1)CCC2` reads 3.83%.
The figure for `CC(C)(C)c1nnc(NS(=O)(=O)c2ccccc2)s1` is 8.28% [at 42.5 µM].
